Tests used:
Experiment in all cases: PBM binding z-score (relative to random genomic background probes); higher = stronger binding; sequences stand for … in GC…GCGATTGACAGCGTAGAATGAAGG
[1] = test system: PPARg:RXRa DBDmut IVT, anti-RXR (DBD mutation: RXRa K156A/R161A, NR concentration 270 nM, RXRa partner concentration 90 nM)
Method in brief: (§1)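 Ligand-free nuclear receptor dimers were bound for 1 h to custom Agilent 4×180K protein-binding microarrays. Detection used antibodies against each partner (one per run). Binding z-scores rest on regression-normalized fluorescence, with random background probes as the reference.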

[2] = test system: PPARg:RXRa IVT, anti-PPARg (NR concentration 270 nM, RXRa partner concentration 90 nM)
Method in brief: as §1

[3] = test system: PPARg DBDmut IVT, anti-PPARg (DBD mutation: PPARg1 K132A/R137A, NR concentration 270 nM)
Method in brief: as §1

[4] = test system: PPARg homodimer (NR concentration 180 nM)
Method in brief: as §1

[5] = test system: PXR:RXRa (NR concentration 270 nM, RXRa partner concentration 90 nM)
Method in brief: as §1

[6] = test system: PXR homodimer (NR concentration 270 nM)
Method in brief: as §1

[7] = test system: RARa:RXR (NR concentration 270 nM, RXRa partner concentration 90 nM)
Method in brief: as §1

[8] = test system: RARa homodimer (NR concentration 270 nM)
Method in brief: as §1

[9] = test system: RARb:RXRa (NR concentration 270 nM, RXRa partner concentration 90 nM)
Method in brief: as §1

[10] = test system: RARb homodimer (NR concentration 270 nM)
Method in brief: as §1

[11] = test system: RARg:RXRa (NR concentration 270 nM, RXRa partner concentration 90 nM)
Method in brief: as §1

[12] = test system: RARg homodimer (NR concentration 270 nM)
Method in brief: as §1

[13] = test system: RXRa DBDmut IVT, anti-RXR (DBD mutation: RXRa K156A/R161A, NR concentration 90 nM)
Method in brief: as §1

[14] = test system: RXRa homodimer (NR concentration 180 nM)
Method in brief: as §1

[15] = test system: THRa:RXRa (NR concentration 90 nM, RXRa partner concentration 90 nM)
Method in brief: as §1

[16] = test system: THRa homodimer (NR concentration 90 nM)
Method in brief: as §1

[17] = test system: VDR:RXRa (NR concentration 270 nM, RXRa partner concentration 90 nM)
Method in brief: as §1

[18] = test system: VDR homodimer (NR concentration 270 nM)
Method in brief: as §1

[19] = test system: PPARg DBDmut:RXRa IVT, anti-PPARg (DBD mutation: PPARg1 K132A/R137A, NR concentration 270 nM, RXRa partner concentration 90 nM)
Method in brief: as §1

| Sequence | PBM binding z-score [1] | PBM binding z-score [2] | PBM binding z-score [3] | PBM binding z-score [4] | PBM binding z-score [5] | PBM binding z-score [6] | PBM binding z-score [7] | PBM binding z-score [8] | PBM binding z-score [9] | PBM binding z-score [10] | PBM binding z-score [11] | PBM binding z-score [12] | PBM binding z-score [13] | PBM binding z-score [14] | PBM binding z-score [15] | PBM binding z-score [16] | PBM binding z-score [17] | PBM binding z-score [18] | PBM binding z-score [19] |
| --- | --- | --- | --- | --- | --- | --- | --- | --- | --- | --- | --- | --- | --- | --- | --- | --- | --- | --- | --- |
| ATATGTAGGTAAGGGTCATTCAGAAAGTAGGGAA | 5.88 | 6.35 | 2.93 | 3.52 | 3.78 | 1.25 | 4.55 | 2.02 | 3.61 | 3.55 | 4.21 | 3.2 | 2.15 | 4.88 | 3.01 | 1.15 | 4.1 | 3.13 | – |
| ATATGTAGGTTAGGGGCATTCAGAAAGTAGGGAA | 6.62 | 6.65 | 1.93 | 2.07 | 1.43 | 1.48 | 1.52 | 1.74 | 1.86 | 2.01 | 1.14 | 1.14 | 1.45 | 1.21 | 1.73 | 1.35 | 1.44 | 1.82 | – |
| CGTCCAAGGTCAGAGAGGTCATTGAATGCCGAGT | 2.72 | 3.6 | -1.01 | 2.82 | – | 13.6 | 6.68 | 0.848 | – | 5.86 | 6.66 | 6.96 | 3.6 | 6.75 | – | 3.35 | – | 7.43 | 0.144 |
| CCTACTGGGTCATTCAGAGGTCATTGATCATATG | 6.17 | 7.04 | 0.698 | 6.37 | – | 3.7 | – | 1.17 | 4.51 | 5.21 | – | 5.46 | 2.77 | 5.75 | 4.32 | 2.15 | 6.25 | 4.41 | 1.98 |
| AGTCAAAGTTCAGGACGAGGTCACGTAAAGCACG | 0.746 | 3.73 | 0.7 | 5.05 | – | 7.95 | – | 2.01 | – | 5.39 | – | 7.28 | 3.45 | 6.81 | – | 4.95 | – | 5.43 | 0.593 |
| CGAACTAGGTCAAAGGACAGAGAAAGGCGACGTA | 8.13 | 8.31 | 4.05 | 1.87 | 1.26 | -0.306 | 2.31 | 0.114 | 3.88 | 2.7 | 4.29 | 4.46 | 1.73 | 3.38 | 2.44 | 0.0564 | 1.54 | 0.391 | – |
| TGAATGAGGTTAAAGGTCAGGGAACGTGGCGTCG | 3.7 | 6.46 | 1.25 | 5.36 | – | 1.01 | – | 3.29 | 5.08 | 4.57 | 7.13 | 5.51 | 1.87 | – | 4.33 | 1.94 | – | 2.81 | 1.94 |
| CGAACTAGGTCAAAGGACACTGAAAGGCGACGTA | 8.08 | 8.34 | 1.03 | 3.64 | 1.6 | -0.0402 | 2.85 | 0.514 | 3.86 | 3.06 | 4.19 | 4.7 | 1.6 | 3.12 | 2.69 | 0.861 | 1.74 | 0.852 | – |
| TCTAGTAGGTCACGGAGGTCACACACGACGGGTA | 7.04 | 8.61 | 4.54 | 5.46 | – | 7.52 | – | 1.12 | – | 4.79 | 7.29 | 7.88 | 2.43 | 7.26 | – | 3.15 | – | 4.8 | 4.06 |
| ATATGTAGGTCAGGGTCATTCAGAAAGTAGGGAA | 7.87 | 8.62 | 2.1 | 3.22 | 4.42 | 1.93 | 5.05 | 2.85 | 4.49 | 4.5 | 5.21 | 5.33 | 2.58 | 5.76 | 4 | 2.37 | 5.08 | 4.27 | – |
| CGTCCAAGGTAAGAGAGGTCAGTGAATGCCGAGT | 0.589 | 0.75 | -1.45 | 1.77 | – | 1.61 | 3.12 | 0.562 | – | 3.65 | 2.87 | 3.04 | 0.742 | 2.46 | 2.91 | 1.13 | – | 1.93 | -1.12 |
| CGAACTGGGTCAAAGGACAGTGAAAGGCGACGTA | 7.3 | 7.89 | -0.0176 | 0.919 | 1.21 | -0.282 | 2.12 | -0.262 | 3.44 | 2.58 | 3.7 | 3.67 | 0.996 | 3.11 | 1.95 | 0.161 | 1.39 | 0.185 | – |
| CGAACTAGGTCAAAGTACAGTGAAAGGCGACGTA | 7.91 | 8.47 | 3.06 | 1.65 | 1.58 | -0.31 | 2.5 | -0.202 | 3.84 | 2.8 | 4.13 | 4.62 | 2 | 3.1 | 2.57 | 0.294 | – | 0.766 | – |
| CGAACTAGGTCACCAGGACATTGAAGAGGTTGGA | 7.89 | 8.55 | 0.336 | 1.53 | 1.66 | 0.175 | 2.53 | 0.511 | 4.21 | 3.54 | 4.42 | 5.21 | 1.95 | 3.45 | 3.48 | 2.06 | – | 1.1 | – |

Reference: the supplement of paper PMC6555819
